In the supplement of paper PMC8728848:
This excerpt belongs to a sample that is enriched for the strongest signals.

Columns and labels:
Test in all cases: glycan array binding signal (z-score within array); higher = stronger binding
Conditions in all cases: glycan notation: IUPAC condensed, linker removed
[1] = target: Fuc(a1-2)Gal(b1-3)GlcNAc(b1-3)Gal(b1-4)Glc
Method in brief: (§1)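 Glycan array data came from 3228 arrays in the Consortium for Functional Glycomics database, and only arrays with an available protein sequence were kept. Glycan names were put into IUPAC-condensed notation, and columns mapping to the same glycan were averaged. The binding signal is a within-array Z-score, averaged across arrays of one protein sequence run at different concentrations or buffers and across linkers. A negative Z-score can be read as non-binding.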

[2] = target: Fuc(a1-2)Gal(b1-3)GlcNAc(b1-3)[Gal(b1-4)GlcNAc(b1-6)]Gal(b1-4)Glc
Method in brief: as §1

[3] = target: Fuc(a1-2)Gal(b1-4)GlcNAc(b1-2)[Fuc(a1-2)Gal(b1-4)GlcNAc(b1-4)]Man(a1-3)[Fuc(a1-2)Gal(b1-4)GlcNAc(b1-2)Man(a1-6)]Man(b1-4)GlcNAc(b1-4)GlcNAc
Method in brief: as §1

[4] = target: Fuc(a1-2)Gal6S(b1-4)Glc6S
Method in brief: as §1

Fuc(a1-2)[Gal(a1-3)]Gal = target: Fuc(a1-2)[Gal(a1-3)]Gal
Method in brief: as §1

[5] = target: Fuc(a1-2)[Gal(a1-3)]Gal(b1-3)GlcNAc
Method in brief: as §1

[6] = target: Fuc(a1-2)[GalNAc(a1-3)]Gal(b1-4)GlcNAc
Method in brief: as §1

[7] = target: Fuc(a1-2)[GalNAc(a1-3)]Gal(b1-4)GlcNAc(b1-3)GalNAc
Method in brief: as §1

[8] = target: Fuc(a1-2)[GalNAc(b1-3)]Gal
Method in brief: as §1

[9] = target: Fuc(a1-3)[Gal(b1-4)]GlcNAc(b1-4)Gal(b1-4)[Fuc(a1-3)]GlcNAc
Method in brief: as §1

[10] = target: Fuc(a1-3)[Gal(b1-4)]GlcNAc6S
Method in brief: as §1

[11] = target: Fuc(a1-3)[Gal3S(b1-4)]GlcNAc6S
Method in brief: as §1

[12] = target: Gal(a1-3)Gal(b1-3)[Fuc(a1-4)]GlcNAc(b1-2)Man(a1-3)[Gal(a1-3)Gal(b1-3)[Fuc(a1-4)]GlcNAc(b1-2)Man(a1-6)]Man(b1-4)GlcNAc(b1-4)GlcNAc
Method in brief: as §1

Gal(a1-3)Gal(b1-4)GlcNAc = target: Gal(a1-3)Gal(b1-4)GlcNAc
Method in brief: as §1

[13] = target: Gal(b1-3)GlcNAc(b1-3)Gal(b1-4)[Fuc(a1-3)]GlcNAc(b1-6)[Gal(b1-3)GlcNAc(b1-3)]Gal(b1-4)Glc
Method in brief: as §1

[14] = target: Gal(b1-3)[Neu5Ac(b2-6)]GalNAc
Method in brief: as §1

[15] = target: Gal(b1-4)GlcNAc(b1-2)Man(a1-3)[Gal(b1-4)GlcNAc(b1-2)Man(a1-6)]Man(b1-4)GlcNAc(b1-4)GlcNAc
Method in brief: as §1

[16] = target: Gal(b1-4)GlcNAc(b1-3)Gal(b1-4)GlcNAc(b1-2)Man(a1-3)[Gal(b1-4)GlcNAc(b1-3)Gal(b1-4)GlcNAc(b1-2)Man(a1-6)]Man(b1-4)GlcNAc(b1-4)[Fuc(a1-6)]GlcNAc
Method in brief: as §1

[17] = target: Gal(b1-4)GlcNAc(b1-6)[Gal(b1-4)GlcNAc(b1-3)]GalNAc
Method in brief: as §1

Gal(b1-6)Gal = target: Gal(b1-6)Gal
Method in brief: as §1

Gal3S(b1-3)GlcNAc = target: Gal3S(b1-3)GlcNAc
Method in brief: as §1

Gal3S(b1-4)Glc = target: Gal3S(b1-4)Glc
Method in brief: as §1

Gal3S(b1-4)Glc6S = target: Gal3S(b1-4)Glc6S
Method in brief: as §1

Gal3S(b1-4)GlcNAc = target: Gal3S(b1-4)GlcNAc
Method in brief: as §1

Gal3S(b1-4)GlcNAc6S = target: Gal3S(b1-4)GlcNAc6S
Method in brief: as §1

[18] = target: Gal3S(b1-4)[Fuc(a1-3)]GlcNAc6S
Method in brief: as §1

GalNAc(a1-3)Gal = target: GalNAc(a1-3)Gal
Method in brief: as §1

GalNAc(b1-3)GalNAc = target: GalNAc(b1-3)GalNAc
Method in brief: as §1

GalNAc3S(b1-4)GlcNAc = target: GalNAc3S(b1-4)GlcNAc
Method in brief: as §1

Glc(b1-4)Glc = target: Glc(b1-4)Glc
Method in brief: as §1

[19] = target: GlcNAc(a1-4)Gal(b1-3)GlcNAc
Method in brief: as §1

[20] = target: GlcNAc(b1-3)Gal(b1-4)GlcNAc(b1-3)Gal(b1-4)GlcNAc(b1-3)Gal(b1-4)GlcNAc(b1-2)[GlcNAc(b1-3)Gal(b1-4)GlcNAc(b1-3)Gal(b1-4)GlcNAc(b1-3)Gal(b1-4)GlcNAc(b1-6)]Man(a1-6)[GlcNAc(b1-3)Gal(b1-4)GlcNAc(b1-3)Gal(b1-4)GlcNAc(b1-3)Gal(b1-4)GlcNAc(b1-2)Man(a1-3)]Man(b1-4)GlcNAc(b1-4)[Fuc(a1-6)]GlcNAc
Method in brief: as §1

[21] = target: Man(a1-2)Man(a1-2)Man(a1-6)[Man(a1-3)]Man
Method in brief: as §1

[22] = target: Man(a1-2)Man(a1-3)[Man(a1-6)]Man(a1-6)[Man(a1-2)Man(a1-3)]Man(b1-4)GlcNAc(b1-4)GlcNAc
Method in brief: as §1

[23] = target: Neu5Ac(a2-3)Gal(b1-3)GalNAc(b1-4)[Neu5Ac(a2-8)Neu5Ac(a2-3)]Gal(b1-4)Glc
Method in brief: as §1

[24] = target: Neu5Ac(a2-3)Gal(b1-3)GlcNAc(b1-3)Gal(b1-3)GlcNAc
Method in brief: as §1

[25] = target: Neu5Ac(a2-3)Gal(b1-3)[GlcNAc(b1-6)]GalNAc
Method in brief: as §1

[26] = target: Neu5Ac(a2-3)Gal(b1-4)GlcNAc(b1-2)Man(a1-3)[Neu5Ac(a2-3)Gal(b1-4)GlcNAc(b1-2)Man(a1-6)]Man(b1-4)GlcNAc(b1-4)GlcNAc
Method in brief: as §1

[27] = target: Neu5Ac(a2-3)Gal(b1-4)GlcNAc(b1-3)Gal(b1-4)GlcNAc(b1-3)Gal(b1-4)GlcNAc
Method in brief: as §1

[28] = target: Neu5Ac(a2-3)Gal(b1-4)GlcNAc(b1-3)Gal(b1-4)GlcNAc(b1-3)[Neu5Ac(a2-3)Gal(b1-4)GlcNAc(b1-3)Gal(b1-4)GlcNAc(b1-6)]GalNAc
Method in brief: as §1

[29] = target: Neu5Ac(a2-3)Gal(b1-4)[Fuc(a1-3)]GlcNAc6S
Method in brief: as §1

[30] = target: Neu5Ac(a2-6)Gal(b1-4)GlcNAc(b1-3)Gal(b1-4)GlcNAc(b1-3)[Neu5Ac(a2-6)Gal(b1-4)GlcNAc(b1-3)Gal(b1-4)GlcNAc(b1-6)]GalNAc
Method in brief: as §1

Neu5Ac(a2-6)GalNAc = target: Neu5Ac(a2-6)GalNAc
Method in brief: as §1

[31] = target: Neu5Ac(a2-8)Neu5Ac(a2-3)Gal(b1-4)GlcNAc
Method in brief: as §1

[32] = target: Neu5Ac(a2-8)Neu5Ac(a2-8)Neu5Ac(a2-3)[GalNAc(b1-4)]Gal(b1-4)Glc
Method in brief: as §1

[33] = target: Neu5Gc(a2-3)Gal(b1-4)GlcNAc(b1-3)Gal(b1-4)GlcNAc(b1-2)Man(a1-3)[Neu5Gc(a2-3)Gal(b1-4)GlcNAc(b1-3)Gal(b1-4)GlcNAc(b1-2)Man(a1-6)]Man(b1-4)GlcNAc(b1-4)GlcNAc
Method in brief: as §1

[34] = target: Neu5Gc(a2-8)Neu5Gc(a2-3)Gal(b1-4)GlcNAc
Method in brief: as §1

[35] = target: Neu5Gc(a2-8)Neu5Gc(a2-3)Gal(b1-4)GlcNAc(b1-3)Gal(b1-4)GlcNAc
Method in brief: as §1

B1: MAA (Maackia amurensis), P0DKL3 (protein)
chain: MATSNSKPTQVLLATFLTFFFLLLNNVNSSDELSFTINNFVPNEADLLFQGEASVSSTGVLQLTRVENGQPQKYSVGRALYAAPVRIWDNTTGSVASFSTSFTFVVKAPNPDITSDGLAFYLAPPDSQIPSGSVSKYLGLFNNSNSDSSNQIVAVELDTYFAHSYDPWDPNYRHIGIDVNGIESIKTVQWDWINGGVAFATITYLAPNKTLIASLVYPSNQTTFSVAASVDLKEILPEWVRVGFSAATGYPTEVETHDVLSWSFTSTLEANCDAATENNVHIARYTA
- glycan array binding signal (z-score) [1]: -0.221
- glycan array binding signal (z-score) [2]: -0.262
- glycan array binding signal (z-score) [3]: -0.059
- glycan array binding signal (z-score) [4]: -0.191
- glycan array binding signal (z-score) (Fuc(a1-2)[Gal(a1-3)]Gal): -0.152
- glycan array binding signal (z-score) [5]: -0.153
- glycan array binding signal (z-score) [6]: -0.228
- glycan array binding signal (z-score) [7]: -0.128
- glycan array binding signal (z-score) [8]: -0.178
- glycan array binding signal (z-score) [9]: -0.094
- glycan array binding signal (z-score) [10]: -0.2
- glycan array binding signal (z-score) [11]: 2.89
- glycan array binding signal (z-score) [12]: 0.162
- glycan array binding signal (z-score) (Gal(a1-3)Gal(b1-4)GlcNAc): -0.243
- glycan array binding signal (z-score) [13]: -0.145
- glycan array binding signal (z-score) [14]: -0.219
- glycan array binding signal (z-score) [15]: -0.204
- glycan array binding signal (z-score) [16]: 0.122
- glycan array binding signal (z-score) [17]: -0.204
- glycan array binding signal (z-score) (Gal(b1-6)Gal): -0.212
- glycan array binding signal (z-score) (Gal3S(b1-3)GlcNAc): 1.5
- glycan array binding signal (z-score) (Gal3S(b1-4)Glc): 5.2
- glycan array binding signal (z-score) (Gal3S(b1-4)Glc6S): 6.87
- glycan array binding signal (z-score) (Gal3S(b1-4)GlcNAc): 6.25
- glycan array binding signal (z-score) (Gal3S(b1-4)GlcNAc6S): 4.71
- glycan array binding signal (z-score) [18]: 7.75
- glycan array binding signal (z-score) (GalNAc(a1-3)Gal): -0.197
- glycan array binding signal (z-score) (GalNAc(b1-3)GalNAc): -0.186
- glycan array binding signal (z-score) (GalNAc3S(b1-4)GlcNAc): 2.31
- glycan array binding signal (z-score) (Glc(b1-4)Glc): -0.161
- glycan array binding signal (z-score) [19]: -0.226
- glycan array binding signal (z-score) [20]: 0.282
- glycan array binding signal (z-score) [21]: -0.236
- glycan array binding signal (z-score) [22]: -0.2
- glycan array binding signal (z-score) [23]: -0.163
- glycan array binding signal (z-score) [24]: -0.173
- glycan array binding signal (z-score) [25]: -0.229
- glycan array binding signal (z-score) [26]: 1.17
- glycan array binding signal (z-score) [27]: 1.27
- glycan array binding signal (z-score) [28]: 1.22
- glycan array binding signal (z-score) [29]: -0.236
- glycan array binding signal (z-score) [30]: 0.454
- glycan array binding signal (z-score) (Neu5Ac(a2-6)GalNAc): -0.257
- glycan array binding signal (z-score) [31]: 0.479
- glycan array binding signal (z-score) [32]: -0.155
- glycan array binding signal (z-score) [33]: 2.07
- glycan array binding signal (z-score) [34]: 0.744
- glycan array binding signal (z-score) [35]: 1.13
